17 compounds from ChEMBL document CHEMBL1961873, “Compounds: GSK PKIS; Assays: Nanosyn kinase panel” (2012) can be followed below.

Assay [1] addresses Calcium/calmodulin-dependent protein kinase type II subunit alpha (Homo sapiens) (UniProt Q9UQM7). The conditions noted are these: at 1 µM.
Assay [2] addresses Calcium/calmodulin-dependent protein kinase type II subunit delta (Homo sapiens) (UniProt Q13557). Particulars: at 0.1 µM.
Assay [3] shares this target. Particulars: at 1 µM.
For assay [4], the target named is T1, Calcium/calmodulin-dependent protein kinase type IV (Homo sapiens) (UniProt Q16566).
T1 sequence (whole entry): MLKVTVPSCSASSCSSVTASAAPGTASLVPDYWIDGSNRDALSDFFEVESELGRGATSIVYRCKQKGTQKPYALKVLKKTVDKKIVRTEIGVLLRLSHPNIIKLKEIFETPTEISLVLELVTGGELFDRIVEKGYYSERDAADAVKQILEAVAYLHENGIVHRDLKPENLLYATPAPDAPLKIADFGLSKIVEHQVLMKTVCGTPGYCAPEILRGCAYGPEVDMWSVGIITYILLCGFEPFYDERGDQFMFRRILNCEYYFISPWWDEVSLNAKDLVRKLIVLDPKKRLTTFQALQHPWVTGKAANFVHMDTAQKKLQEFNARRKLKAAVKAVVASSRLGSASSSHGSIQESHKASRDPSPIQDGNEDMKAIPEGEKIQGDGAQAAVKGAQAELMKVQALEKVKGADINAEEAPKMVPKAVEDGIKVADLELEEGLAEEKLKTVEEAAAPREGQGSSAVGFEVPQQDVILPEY
The conditions noted are these: at 0.1 µM.

Assay [5] concerns the target T1, Calcium/calmodulin-dependent protein kinase type IV (Homo sapiens). The conditions noted are these: at 1 µM.
Assay [6] has as its target T2, Serine/threonine-protein kinase Chk1 (Homo sapiens) (UniProt O14757).
T2 sequence (whole entry): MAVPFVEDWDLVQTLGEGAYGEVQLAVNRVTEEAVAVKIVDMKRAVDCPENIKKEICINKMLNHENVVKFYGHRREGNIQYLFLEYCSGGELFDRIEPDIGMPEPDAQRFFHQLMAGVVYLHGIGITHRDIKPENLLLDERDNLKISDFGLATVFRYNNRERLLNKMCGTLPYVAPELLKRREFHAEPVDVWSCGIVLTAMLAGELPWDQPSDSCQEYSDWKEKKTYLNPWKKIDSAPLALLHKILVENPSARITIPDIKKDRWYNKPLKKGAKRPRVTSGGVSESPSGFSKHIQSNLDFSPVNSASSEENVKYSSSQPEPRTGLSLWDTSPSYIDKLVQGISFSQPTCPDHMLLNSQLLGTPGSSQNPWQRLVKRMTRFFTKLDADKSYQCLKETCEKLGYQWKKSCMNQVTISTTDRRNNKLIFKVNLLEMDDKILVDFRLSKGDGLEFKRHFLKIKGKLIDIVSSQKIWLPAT
Particulars: at 0.1 µM.

In assay [7] the target is T2, Serine/threonine-protein kinase Chk1 (Homo sapiens). Particulars: at 1 µM.
The target of assay [8] is Serine/threonine-protein kinase Chk2 (Homo sapiens) (UniProt O96017). Particulars: at 0.1 µM.
Serine/threonine-protein kinase Chk2 (Homo sapiens), sequence (O96017 whole entry): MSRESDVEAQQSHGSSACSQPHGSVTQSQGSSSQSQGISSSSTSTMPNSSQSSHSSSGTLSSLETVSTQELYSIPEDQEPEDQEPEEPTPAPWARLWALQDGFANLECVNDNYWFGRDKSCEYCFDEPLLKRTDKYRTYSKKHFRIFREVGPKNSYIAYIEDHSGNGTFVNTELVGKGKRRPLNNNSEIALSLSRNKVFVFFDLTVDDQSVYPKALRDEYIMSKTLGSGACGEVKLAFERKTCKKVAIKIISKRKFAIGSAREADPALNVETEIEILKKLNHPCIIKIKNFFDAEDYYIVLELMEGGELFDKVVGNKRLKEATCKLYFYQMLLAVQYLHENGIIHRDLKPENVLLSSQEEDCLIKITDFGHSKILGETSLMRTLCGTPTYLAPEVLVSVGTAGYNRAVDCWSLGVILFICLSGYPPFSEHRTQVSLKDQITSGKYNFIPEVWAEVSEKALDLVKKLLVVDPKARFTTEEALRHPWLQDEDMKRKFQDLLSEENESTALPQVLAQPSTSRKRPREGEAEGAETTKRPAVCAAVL
Assay [9] shares this target. The conditions noted are these: at 1 µM.
Assay [10] concerns the target Death-associated protein kinase 1 (Homo sapiens) (UniProt P53355). The conditions noted are these: at 0.1 µM.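 Further: reported figure is the mean inhibition of DAPK1.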

The term inhibition denotes the drop in the measured response relative to a control, in per cent.

Death-associated protein kinase 1 (Homo sapiens), sequence (P53355 whole entry, looked up): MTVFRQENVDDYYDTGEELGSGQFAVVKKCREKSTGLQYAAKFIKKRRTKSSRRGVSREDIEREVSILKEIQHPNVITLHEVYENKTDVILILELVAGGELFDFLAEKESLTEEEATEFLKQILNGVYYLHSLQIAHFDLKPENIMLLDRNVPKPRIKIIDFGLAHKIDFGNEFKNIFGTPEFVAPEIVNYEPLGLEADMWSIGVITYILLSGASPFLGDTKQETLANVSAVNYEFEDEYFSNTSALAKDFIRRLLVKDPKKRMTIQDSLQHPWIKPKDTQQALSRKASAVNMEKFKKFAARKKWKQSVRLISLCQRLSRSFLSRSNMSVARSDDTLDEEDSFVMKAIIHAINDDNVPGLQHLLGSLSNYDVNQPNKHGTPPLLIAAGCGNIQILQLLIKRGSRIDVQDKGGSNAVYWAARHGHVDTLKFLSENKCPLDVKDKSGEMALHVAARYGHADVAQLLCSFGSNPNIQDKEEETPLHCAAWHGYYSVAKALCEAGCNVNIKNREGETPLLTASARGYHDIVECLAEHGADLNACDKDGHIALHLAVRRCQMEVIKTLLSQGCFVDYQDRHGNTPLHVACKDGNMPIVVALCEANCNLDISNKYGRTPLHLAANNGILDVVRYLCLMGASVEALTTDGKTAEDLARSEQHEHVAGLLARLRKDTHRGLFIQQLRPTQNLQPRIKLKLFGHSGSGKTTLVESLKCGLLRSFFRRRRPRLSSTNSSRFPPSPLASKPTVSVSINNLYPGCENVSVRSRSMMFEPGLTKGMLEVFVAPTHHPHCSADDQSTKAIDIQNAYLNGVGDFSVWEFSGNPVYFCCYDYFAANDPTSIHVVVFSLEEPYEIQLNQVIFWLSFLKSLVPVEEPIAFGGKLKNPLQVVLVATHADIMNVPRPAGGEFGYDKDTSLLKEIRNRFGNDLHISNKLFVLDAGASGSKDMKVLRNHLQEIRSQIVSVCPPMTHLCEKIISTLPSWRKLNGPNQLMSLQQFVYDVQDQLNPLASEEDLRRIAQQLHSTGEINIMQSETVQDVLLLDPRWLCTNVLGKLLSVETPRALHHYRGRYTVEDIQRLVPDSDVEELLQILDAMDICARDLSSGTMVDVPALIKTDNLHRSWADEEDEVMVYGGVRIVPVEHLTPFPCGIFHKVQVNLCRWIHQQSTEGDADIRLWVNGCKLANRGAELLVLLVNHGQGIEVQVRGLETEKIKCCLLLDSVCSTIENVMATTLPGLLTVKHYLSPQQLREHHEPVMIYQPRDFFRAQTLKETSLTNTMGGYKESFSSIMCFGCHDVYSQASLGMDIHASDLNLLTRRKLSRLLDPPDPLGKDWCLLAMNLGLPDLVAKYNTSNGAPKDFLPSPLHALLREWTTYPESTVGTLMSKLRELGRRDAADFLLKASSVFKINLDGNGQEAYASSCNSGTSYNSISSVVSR
Calcium/calmodulin-dependent protein kinase type II subunit alpha (Homo sapiens), sequence (Q9UQM7 whole entry): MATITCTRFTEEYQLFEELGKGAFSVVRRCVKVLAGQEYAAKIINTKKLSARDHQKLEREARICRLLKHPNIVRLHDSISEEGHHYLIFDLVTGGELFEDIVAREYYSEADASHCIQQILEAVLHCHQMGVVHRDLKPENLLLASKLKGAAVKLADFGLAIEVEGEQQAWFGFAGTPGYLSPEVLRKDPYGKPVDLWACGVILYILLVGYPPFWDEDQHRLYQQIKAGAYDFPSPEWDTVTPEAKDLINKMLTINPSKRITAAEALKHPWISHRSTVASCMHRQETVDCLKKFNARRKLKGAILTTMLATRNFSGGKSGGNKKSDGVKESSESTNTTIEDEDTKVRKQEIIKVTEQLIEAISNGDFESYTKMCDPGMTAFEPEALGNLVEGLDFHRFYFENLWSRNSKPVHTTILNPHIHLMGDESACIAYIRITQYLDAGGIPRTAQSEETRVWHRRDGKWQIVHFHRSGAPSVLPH
Calcium/calmodulin-dependent protein kinase type II subunit delta (Homo sapiens), sequence (Q13557 whole entry): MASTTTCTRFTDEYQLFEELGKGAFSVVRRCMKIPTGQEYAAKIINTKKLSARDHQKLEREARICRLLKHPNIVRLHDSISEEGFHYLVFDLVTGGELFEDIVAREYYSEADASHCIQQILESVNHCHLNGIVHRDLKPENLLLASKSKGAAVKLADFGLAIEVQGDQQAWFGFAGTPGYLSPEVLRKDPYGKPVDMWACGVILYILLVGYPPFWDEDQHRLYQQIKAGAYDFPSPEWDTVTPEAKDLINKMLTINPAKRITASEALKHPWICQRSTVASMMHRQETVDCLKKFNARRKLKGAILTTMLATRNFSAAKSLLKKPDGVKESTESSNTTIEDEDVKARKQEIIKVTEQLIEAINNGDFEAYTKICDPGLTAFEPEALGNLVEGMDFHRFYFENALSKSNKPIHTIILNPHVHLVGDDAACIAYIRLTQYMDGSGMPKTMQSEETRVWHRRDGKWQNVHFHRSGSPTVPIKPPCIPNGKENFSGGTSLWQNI

On to `COc1ccc(-c2nn3ncccc3c2-c2ccnc(Nc3ccc(Cl)c(C(F)(F)F)c3)n2)cc1`, for which the inhibition was 0.35% in assay [1]; 0.24% in assay [2]; -0.01% in assay [3]; -1.57% in [4]; -4.24% in [5]; -0.59% in assay [6]. The inhibition in [7] was -3.23%; in [8], 1.35%; in assay [9], 2.73%; in assay [10], 1.96%.
For `CCn1c(-c2nonc2N)nc2cnc(Oc3cccc(NC(=O)c4ccc(OCCN5CCOCC5)cc4)c3)cc21`, the inhibition in assay [1] was 2.17%; in assay [2], 1.77%; in assay [3], 4%; in assay [4], 2.08%; in assay [5] it was 2.49%; in assay [6], -8.33%. The inhibition in assay [7] was 4.37%; in assay [8], 3.15%; in assay [9], 13.3%; in assay [10], -1.49%.
Regarding `CS(=O)(=O)CCN(CC#N)Cc1ccc(-c2ccc3ncnc(Nc4ccc(OCc5cccc(F)c5)c(Cl)c4)c3c2)o1`, the inhibition was -2.02% in [1]; 1.25% in assay [2]; 2.48% in assay [3]; -2.98% in assay [4]; -0.45% in assay [5]; 0.28% in [6]. The inhibition in assay [7] was 2.55%; in [8], 0.67%; in assay [9], 1.7%; in [10], -0.47%.
`CCn1c(-c2nonc2N)nc2cncc(C(=O)N3CC[C@H](N)C3)c21`: the inhibition in assay [1] was 3.64%; in [2], 4.1%; in assay [3] it was 4.33%; in [4], 1.7%; in assay [5], -0.55%; in assay [6], 4.56%. Further, the inhibition in assay [7] is 6.37%; in assay [8] it was 1.1%; in [9] it was 1.86%; in assay [10], 5.74%.
As to `Nc1ncnc2occ(-c3ccc(NC(=O)Nc4cccc(C(F)(F)F)c4)cc3)c12`, the inhibition in assay [1] is 1.03%; in assay [2], 3.02%; in [3] it was 2.75%; in assay [4] it was -0.91%; in assay [5] it was 4.17%; in assay [6], 6.67%. Further, the inhibition was determined as 5.24% in assay [7], 3.95% in [8], 6.09% in assay [9] and 8.33% in assay [10].
As for `CC1=C(C(=O)Nc2ccc3[nH]ncc3c2)C(c2ccc(Cl)c(Cl)c2)CC(=O)N1` (centres undefined), the inhibition was 2.88% in assay [1]; 2.72% in [2]; 3.98% in assay [3]; 1.22% in assay [4]; 2.09% in [5]; -1.3% in assay [6]. Besides, the inhibition is -0.85% in [7], 1.4% in assay [8], 4.28% in [9] and -2.03% in assay [10].
Regarding `COc1cc2ncn(-c3cc(O[C@H](C)c4ccccc4Cl)c(C(N)=O)s3)c2cc1OC`, the inhibition was 7.42% in assay [1]; 5.14% in assay [2]; 19.1% in [3]; -2.07% in assay [4]; -0.73% in assay [5]; 3.51% in [6]. Moreover, the inhibition is -0.5% in assay [7], -2.58% in [8], -0.51% in assay [9] and -5.15% in [10].
For `COc1cc2ncn(-c3cc(OCc4ccccc4Cl)c(C(N)=O)s3)c2cc1OC`, the inhibition in assay [1] was -0.06%; in [2] it was 0.36%; in [3], 2.88%; in assay [4], 0.78%; in assay [5], 0.41%; in assay [6], -4.54%. For the same compound, the inhibition in assay [7] was -4.25%; in assay [8], -4.95%; in assay [9], -0.53%; in assay [10] it was -8.75%.
With `CCn1c(-c2nonc2N)nc2cncc(C(=O)N3CCNCC3)c21`, the inhibition in assay [1] is 4.17%; in [2], 4.29%; in assay [3], 6.57%; in [4], -0.66%; in [5], 1.55%; in assay [6] it was 6.55%. For the same compound, the inhibition was found to be 13.8% in assay [7], 2.96% in assay [8], 5.6% in [9] and 8.7% in [10].
For `COc1ccc2cc(-c3c(-c4ccncc4)nc(-c4ccc([S+](C)[O-])cc4)n3C)ccc2c1` (centres undefined), the inhibition worked out at 3.37% in assay [1]; 2.81% in assay [2]; 3.06% in assay [3]; 0.45% in [4]; 1.25% in [5]; 3.28% in assay [6]. The inhibition came out at 4.03% in assay [7], 2.27% in assay [8], 2.52% in assay [9] and 3.27% in [10].
For the compound `COc1ccc(-c2coc3ncnc(N)c23)cc1`, the inhibition was 3.94% in assay [1]; 3.92% in [2]; 5.31% in [3]; 1.63% in [4]; 1.94% in [5]; 9.42% in assay [6]. Further, the inhibition came to 12.4% in assay [7], 7.79% in assay [8], 8.17% in assay [9] and 10.8% in assay [10].
As to `O=C1NC(=O)C(c2ccccc2Cl)=C1Nc1cccc(O)c1`, the inhibition in assay [1] is 5.26%; in assay [2], 3.96%; in assay [3], 11.7%; in [4], 0.91%; in [5], 1.07%; in assay [6], -0.11%. In addition, the inhibition amounted to 1.92% in [7], 1.18% in assay [8], 2.39% in assay [9] and 3.2% in [10].
On to `CCn1c(-c2nonc2N)nc2c(C#CC(C)(C)O)nc(OC[C@@H](N)c3ccccc3)cc21`, for which the inhibition was 0.34% in [1]; -0.01% in [2]; 1.5% in assay [3]; 2.61% in [4]; 3.39% in assay [5]; -5.33% in assay [6]. The inhibition in [7] is 7.52%; in assay [8], -5.8%; in [9], 1.05%; in assay [10], -8.66%.
As for `Cc1nnc(-c2ccc(C)c(-c3ccc(C(=O)Nc4cccc(C#N)c4)cc3)c2)o1`, the inhibition in [1] was 1.16%; in assay [2], 1.1%; in assay [3], 1.51%; in assay [4] it was -1.55%; in assay [5], -0.84%; in assay [6] it was 0.73%. For the same compound, the inhibition is 0.92% in assay [7], 1.03% in [8], 4.05% in [9] and 3.42% in [10].
With `CCn1c(-c2nonc2N)nc2c(C#CC(C)(C)O)nc(CN3CCCC3)cc21`, the inhibition in assay [1] was 0.03%; in [2], -0.33%; in assay [3], 1.82%; in assay [4], -3.55%; in assay [5], 1.55%; in assay [7], -2.45%. For the same compound, the inhibition in [8] was -1.49%; in assay [9], 0.49%; in [10] it was 0.05%.
Take `O=C1NC(=O)C(N2CCc3ccccc32)=C1c1ccc(Cl)cc1`: the inhibition in [1] is 2.12%; in assay [2] it was 4.21%; in assay [3], 5.17%; in [4] it was 0.68%; in assay [5], 0.58%; in [6] it was 9.38%. Further, the inhibition in [7] was 12.7%; in assay [8], 8.35%; in assay [9] it was 8.52%; in assay [10], 11.1%.
Take `O=C1NC(=O)C(c2cccc(Cl)c2)=C1Nc1ccc(O)c(Cl)c1`: the inhibition turned out to be 6.43% in [1]; 3.12% in [2]; 12% in [3]; 1.98% in assay [4]; 4.94% in assay [5]; 1.7% in assay [6]. For the same compound, the inhibition was found to be 4.63% in [7], 0.16% in [8], 2.07% in assay [9] and 1.29% in assay [10].
